# According to PubChem BioAssay (Tox21):
# “And” between values parts separate entries of the source, which are not always exact repeats. Equal entries are not always repeated. Records with an inconclusive call do not appear. Where a call stands in place of a potency, no number is given. A number with no mark means an inactive call. The source made the active and inactive calls. Unless noted, calls come from the whole dose curve; as a rule, active = well fitted curve in the direction sought with a large enough effect in the repeat runs; inconclusive = weak or mixed curves; inactive = no such curve, though single readings can be large; an effect the other way counts as inactive or inconclusive.
# Legend:
# [1] = qHTS assay to identify aromatase inhibitors - cell viability counter screen (AID 743084);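 note: cells stimulated with testosterone during compound exposure; nearly all actives have a fitted effect of over 55% in size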
# [2] = target: Aryl hydrocarbon receptor (Homo sapiens) (UniProt P35869); assay: qHTS assay to identify small molecule that activate the aryl hydrocarbon receptor (AhR) signaling pathway (AID 743085); note: nearly all actives have a fitted effect of over 15% in size; note: potency is the fitted concentration of half-maximal effect;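 for activation: HG2L7.5c1 human HepG2 liver cells with stably integrated DRE-driven firefly reporter; series mostly up to about 70 µM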
# In short: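 HepG2 cells stably carrying a 20-DRE firefly luciferase reporter (HG2L7.5c1) treated with compound for 24 hr at 37C. Luciferase read by ONE-Glo luminescence, with CellTiter-Fluor viability read first.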
# [3] = qHTS assay to identify small molecule that activate the aryl hydrocarbon receptor (AhR) signaling pathway - cell viability counter screen (AID 743086);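 note: HepG2 liver cells carrying the AhR DRE luciferase reporter; series mostly up to about 70 µM; nearly all actives have a fitted effect of over 45% in size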
# In short: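 HepG2-AhR-luc (HG2L7.5c1) cells, 4000/well, were preincubated 5 h at 37C, exposed to compound in qHTS format for 24 hr at 37C, then given CellTiter-Fluor for 30 min; viability was read as fluorescence in the reporter wells.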
# [4] = target: Peroxisome proliferator-activated receptor gamma (Homo sapiens) (UniProt P37231); assay: qHTS assay to identify small molecule agonists of the peroxisome proliferator-activated receptor gamma (PPARg) signaling pathway (AID 743094; active = well fitted activation curve with a large enough effect in the signal ratio in the repeat runs, not every such curve was filed as active; the % refers to the signal ratio)
# In short: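 GeneBLAzer PPARg UAS-bla HEK293H cells carrying a stably integrated beta-lactamase reporter were pre-incubated 5 h at 37C, then exposed to compounds in DMSO for 17 h at 37C; LiveBLAzer B/G FRET substrate was added for 1 h at room temperature and fluorescence read.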
# [5] = target: Peroxisome proliferator-activated receptor gamma (Homo sapiens) (UniProt P37231); assay: qHTS assay to identify small molecule antagonists of the peroxisome proliferator-activated receptor gamma (PPARg) signaling pathway (AID 743191; calls by dose curve; note: nearly all actives have a fitted effect of over 30% in size; note: potency is the fitted concentration of half-maximal effect; for ratio activity, negative = inhibition: series mostly up to about 63 µM)
# In short: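 GeneBLAzer PPARg UAS-bla HEK293H cells carrying a UAS-driven beta-lactamase reporter were plated at 3000 cells/well, preincubated 5 h at 37C, then given compound for 17 h at 37C; LiveBLAzer B/G FRET substrate was read after 1 h at room temperature.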
# [6] = qHTS assay to identify small molecule antagonists of the peroxisome proliferator-activated receptor gamma (PPARg) signaling pathway - cell viability counter screen (AID 743194); note: nearly all actives have a fitted effect of over 55% in size
# In short: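 PPARg-UAS-bla HEK293H cells were plated, rested 5 h at 37 C, then treated with compounds plus rosiglitazone (50 nM final) for 17 h at 37 C; viability was then read by CellTiter-Glo luminescence after 30 min at room temperature.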
# [7] = qHTS assay for small molecule agonists of the antioxidant response element (ARE) signaling pathway (AID 743202; active = well fitted activation curve with a large enough effect in the signal ratio in the repeat runs, not every such curve was filed as active; the % refers to the signal ratio; note: potency is the fitted concentration of half-maximal effect)
# In short: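 Read-out: LiveBLAzer B/G FRET substrate fluorescence after 2 h at room temperature, following 16 h compound treatment at 37 C of HepG2 cells carrying an ARE-driven beta-lactamase reporter.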
# [8] = qHTS assay for small molecule activators of the heat shock response signaling pathway (AID 743210; active = well fitted activation curve with a large enough effect in the signal ratio in the repeat runs, with a control signal flat, not every such curve was filed as active; the % refers to the signal ratio; note: series mostly up to about 63 µM)
# In short: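 HSE-bla HeLa cells (beta-lactamase reporter under heat shock response elements) were exposed to compounds for 5 h at 37 C, then loaded with LiveBLAzer B/G FRET substrate for 2.5 h at room temperature before fluorescence reading.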
# [9] = qHTS assay for small molecule activators of the heat shock response signaling pathway - cell viability counter screen (AID 743209); note: nearly all actives have a fitted effect of over 50% in size
# In short: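 CellSensor HSE-bla HeLa cells, plated overnight at 37 C/5% CO2, were exposed to compounds in DMSO for 5 h at 37 C. Viability was then read in the same wells by CellTiter-Glo luminescence after 30 min at room temperature.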
# [10] = qHTS assay for small molecule agonists of the antioxidant response element (ARE) signaling pathway - cell viability counter screen (AID 743203; calls by dose curve; note: nearly all actives have a fitted effect of over 55% in size)
# In short: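 CellSensor ARE-bla HepG2 cells, 2,000 per well, rested 5 hrs at 37C/5% CO2, then exposed to compound in DMSO for 16 hrs; viability read as CellTiter-Glo luminescence after 30 min at room temperature, in the reporter wells.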
# Chain of Aryl hydrocarbon receptor (Homo sapiens) (P35869 whole entry, looked up): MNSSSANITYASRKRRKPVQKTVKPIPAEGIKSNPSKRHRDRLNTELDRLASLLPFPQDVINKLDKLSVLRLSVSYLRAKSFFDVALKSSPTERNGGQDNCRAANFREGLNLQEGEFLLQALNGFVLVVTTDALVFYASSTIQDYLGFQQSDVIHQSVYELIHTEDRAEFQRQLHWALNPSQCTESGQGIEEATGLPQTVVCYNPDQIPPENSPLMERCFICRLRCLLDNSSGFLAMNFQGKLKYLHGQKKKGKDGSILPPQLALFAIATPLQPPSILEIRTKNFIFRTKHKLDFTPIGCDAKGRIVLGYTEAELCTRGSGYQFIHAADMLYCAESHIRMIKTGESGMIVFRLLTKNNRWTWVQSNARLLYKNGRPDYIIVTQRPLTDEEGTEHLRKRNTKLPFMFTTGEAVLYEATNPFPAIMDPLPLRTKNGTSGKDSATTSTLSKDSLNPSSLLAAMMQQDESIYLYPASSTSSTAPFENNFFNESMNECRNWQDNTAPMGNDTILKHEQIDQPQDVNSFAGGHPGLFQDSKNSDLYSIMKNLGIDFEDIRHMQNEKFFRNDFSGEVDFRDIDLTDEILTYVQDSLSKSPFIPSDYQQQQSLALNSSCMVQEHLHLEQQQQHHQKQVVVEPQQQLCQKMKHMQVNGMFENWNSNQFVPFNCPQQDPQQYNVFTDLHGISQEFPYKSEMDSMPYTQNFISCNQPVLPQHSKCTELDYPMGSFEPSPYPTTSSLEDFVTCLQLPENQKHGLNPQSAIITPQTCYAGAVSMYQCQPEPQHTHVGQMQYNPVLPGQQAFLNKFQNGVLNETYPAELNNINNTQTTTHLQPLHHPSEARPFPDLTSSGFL
# Chain of Peroxisome proliferator-activated receptor gamma (Homo sapiens) (P37231 whole entry, looked up): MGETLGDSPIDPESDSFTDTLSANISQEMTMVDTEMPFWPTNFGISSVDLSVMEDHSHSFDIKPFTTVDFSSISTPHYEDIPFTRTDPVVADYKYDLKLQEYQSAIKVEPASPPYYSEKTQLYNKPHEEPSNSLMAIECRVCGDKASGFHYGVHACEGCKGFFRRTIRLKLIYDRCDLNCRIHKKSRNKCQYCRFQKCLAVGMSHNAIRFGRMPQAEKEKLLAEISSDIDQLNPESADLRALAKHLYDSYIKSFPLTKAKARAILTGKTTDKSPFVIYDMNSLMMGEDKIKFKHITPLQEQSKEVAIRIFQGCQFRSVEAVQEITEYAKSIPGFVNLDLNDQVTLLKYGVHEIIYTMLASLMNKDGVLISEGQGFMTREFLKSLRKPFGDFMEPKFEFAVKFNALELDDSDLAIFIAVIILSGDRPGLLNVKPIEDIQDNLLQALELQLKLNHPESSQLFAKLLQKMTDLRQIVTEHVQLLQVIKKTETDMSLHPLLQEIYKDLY
Compound,outcome [1],Potency [2],outcome [3],outcome [4],Potency [5],outcome [6],Potency [7],outcome [8],outcome [9],outcome [10],"ratio activity, negative = inhibition [5]"
CCC[N+](=O)[O-],inactive,inactive,inactive,inactive,inactive,inactive,inactive,inactive,–,–,–
CCOP(OCC)OCC,inactive,inactive,inactive,inactive,inactive,inactive,inactive,inactive,inactive,–,–
Clc1cccc(Cl)c1Cl,inactive,inactive,inactive,inactive,inactive,inactive,inactive,inactive,inactive,–,–
CC1OC(C)OC(C)O1 (stereo not drawn),inactive,inactive,inactive,inactive,inactive,inactive,inactive,inactive,–,inactive,–
O=S(=O)(c1ccc(O)cc1)c1ccc(O)cc1,inactive,inactive,inactive,inactive,inactive,inactive,inactive,inactive,–,inactive,–
Oc1ccccc1Cl,inactive,inactive,inactive,inactive,inactive,inactive,inactive,inactive,inactive,–,–
CC(C)N1C(=O)c2ccccc2NS1(=O)=O,inactive,inactive,inactive,inactive,inactive,inactive,inactive,inactive,–,–,–
CCCN(CCC)c1c([N+](=O)[O-])cc(C(F)(F)F)cc1[N+](=O)[O-],inactive,inactive,inactive,inactive,inactive,inactive,inactive,inactive,–,inactive,–
O=C1CCCN1,inactive,inactive,inactive,inactive,inactive,inactive,inactive,inactive,inactive,–,–
C1CC2OC2CC1C1CO1 (stereo not drawn),inactive,inactive,inactive,inactive,inactive,inactive,inactive,inactive,inactive,–,–
O=c1n(Cl)c(=O)n(Cl)c(=O)n1Cl,inactive,inactive,inactive,inactive,inactive,inactive,inactive,inactive,–,–,–
CN(C)CCO,inactive,inactive,inactive,inactive,inactive,inactive,inactive,inactive,inactive,–,–
Nc1ccc(Oc2ccc(N)cc2)cc1,inactive,11 µM (active),inactive,inactive,inactive,inactive,inactive,inactive,inactive,–,–
CC(C#N)CCC#N (stereo not drawn),inactive,inactive,inactive,inactive,inactive,inactive,inactive,inactive,–,inactive,–
ClCCBr,inactive,inactive,inactive,inactive,inactive,inactive,inactive,–,inactive,–,–
CN(C)N=O,inactive,inactive,inactive,inactive,inactive,inactive,inactive,inactive,inactive,–,–
CCCCCCCCCCCC#N,inactive,inactive,inactive,inactive,inactive,inactive,inactive,inactive,–,–,–
Cc1ccc([N+](=O)[O-])cc1C,inactive,inactive,inactive,inactive,inactive,inactive,inactive,inactive,–,inactive,–
CCOP(=S)(OCC)SCCSCC,inactive,inactive,inactive,inactive,inactive,inactive,inactive,inactive,–,–,–
C=C(C)CCl,inactive,inactive,inactive,inactive,–,inactive,inactive,inactive,inactive,–,-4.46% [at 5.95 µM]

Compound,outcome [1],Potency [2],outcome [3],outcome [4],Potency [5],outcome [6],Potency [7],outcome [8],outcome [9],outcome [10],"ratio activity, negative = inhibition [5]"
CCCCOC(=O)c1ccccc1C(=O)OCCCC,inactive,inactive,inactive,inactive,inactive,inactive,inactive,inactive,inactive,–,–
CC(C)OC(=O)Nc1ccccc1,inactive,inactive,inactive,inactive,inactive,inactive,inactive,inactive,inactive,–,–
CC(C)C#N,inactive,inactive,inactive,inactive,inactive,inactive,inactive,inactive,–,–,–
CON(C)C(=O)Nc1ccc(Cl)c(Cl)c1,inactive,21.8 µM (active) and 27.3 µM (active),inactive,inactive,–,inactive,inactive,inactive,inactive,–,–
COP(N)(=O)SC (stereo not drawn),inactive,inactive,inactive,inactive,inactive,inactive,inactive,inactive,–,–,–
C#CC(C)(C)NC(=O)c1cc(Cl)cc(Cl)c1,inactive,inactive,inactive,–,–,inactive,inactive,inactive,inactive,inactive,–
CC(NC(C)(C)C)C(=O)c1cccc(Cl)c1 (stereo not drawn),inactive,inactive,inactive,–,–,inactive,inactive,–,–,–,–
C=CC(N)=O,inactive,inactive,inactive,–,–,inactive,inactive,inactive,inactive,inactive,–
Clc1ccccc1Cl,inactive,inactive,inactive,inactive,–,inactive,inactive,inactive,inactive,inactive,–
Nc1ccccc1C(=O)O,inactive,inactive,inactive,inactive,inactive,inactive,inactive,inactive,–,–,–
CCCCN(CCCC)SN(C)C(=O)Oc1cccc2c1OC(C)(C)C2,inactive,inactive,inactive,inactive,–,–,inactive,inactive,inactive,inactive,–
CCC(C)(CC)c1cc(NC(=O)c2c(OC)cccc2OC)on1,inactive,61.3 µM (active),inactive,inactive,–,inactive,–,inactive,inactive,inactive,–
c1ccc2c(c1)Oc1ccccc1O2,inactive,inactive,inactive,–,–,inactive,inactive,inactive,inactive,inactive,–
CC(C)OC(=O)Nc1cccc(Cl)c1,inactive,inactive,inactive,inactive,–,inactive,inactive,inactive,inactive,inactive,–
CN1C(=O)CN=C(c2ccccc2)c2cc(Cl)ccc21,inactive,–,inactive,–,–,inactive,inactive,inactive,inactive,inactive,–
O=C(NC(=O)c1c(F)cccc1F)Nc1cc(Cl)c(OC(F)(F)C(F)C(F)(F)F)cc1Cl (stereo not drawn),inactive,inactive,inactive,inactive,–,inactive,–,inactive,inactive,inactive,–
OCCN(CCO)CCO,–,–,inactive,–,–,inactive,inactive,–,inactive,inactive,–
O=S(=O)(c1ccc(Cl)cc1)c1cc(Cl)c(Cl)cc1Cl,inactive,inactive,inactive,inactive,–,inactive,inactive,–,–,–,–
CN(C)[C@@H]1C(=O)C(C(N)=O)=C(O)[C@@]2(O)C(=O)C3=C(O)c4c(O)cccc4[C@@](C)(O)[C@H]3C[C@@H]12,inactive,inactive,inactive,inactive,–,inactive,–,inactive,inactive,inactive,–
CCCC1COC(Cn2cncn2)(c2ccc(Cl)cc2Cl)O1 (stereo not drawn),inactive,34.4 µM (active),inactive,inactive,inactive,inactive,–,inactive,inactive,inactive,–

Compound,outcome [1],Potency [2],outcome [3],outcome [4],Potency [5],outcome [6],Potency [7],outcome [8],outcome [9],outcome [10],"ratio activity, negative = inhibition [5]"
CC(C)(C)OOC(C)(C)C,inactive,inactive,inactive,inactive,–,inactive,inactive,inactive,inactive,inactive,–
C[C@]12CC[C@H]3[C@@H](CC[C@@]45O[C@@H]4C(O)=C(C#N)C[C@]35C)[C@@H]1CC[C@@H]2O,inactive,inactive,inactive,–,–,inactive,30.6 µM (active) and 23.7 µM (active),inactive,inactive,–,–
COc1ccc2c3c1O[C@H]1[C@@H](O)C=C[C@H]4[C@@H](C2)N(C)CC[C@@]341,inactive,inactive,inactive,inactive,–,inactive,26.9 µM (active),inactive,inactive,inactive,–
CCNc1nc(NC(C)(C)C)nc(SC)n1,inactive,1.52 µM (active),inactive,inactive,inactive,inactive,–,inactive,–,inactive,–
CC(C)(C)C(O)(CCc1ccc(Cl)cc1)Cn1cncn1 (stereo not drawn),inactive,inactive,inactive,–,inactive,inactive,–,inactive,inactive,–,–
C=CCO,inactive,inactive,inactive,–,–,inactive,inactive,–,–,–,–
[N-]=[N+]=[N-],inactive,–,inactive,inactive,inactive,inactive,–,inactive,inactive,inactive,–
O=c1[nH]c2ccccc2c(=O)o1,inactive,inactive,inactive,inactive,–,inactive,inactive,inactive,inactive,inactive,–
CCOC(=O)c1ccccc1C(=O)OCC,inactive,–,inactive,inactive,inactive,inactive,inactive,inactive,–,inactive,–
c1ccc2c(c1)oc1ccccc12,–,–,inactive,–,–,inactive,inactive,inactive,inactive,–,–
NCC(O)c1ccc(O)cc1 (stereo not drawn),inactive,inactive,inactive,inactive,–,inactive,inactive,inactive,inactive,inactive,–
COC(=O)NC(=S)Nc1ccccc1NC(=S)NC(=O)OC,inactive,–,inactive,inactive,inactive,inactive,–,inactive,inactive,inactive,–
CCc1cccc(C)c1N(C(=O)CCl)C(C)COC (stereo not drawn),inactive,inactive,inactive,–,21.9 µM (active),inactive,8.14 µM (active) and 19.3 µM (active),inactive,inactive,inactive,–
Cc1cccc([N+](=O)[O-])c1,inactive,–,inactive,inactive,inactive,inactive,inactive,inactive,–,inactive,–
CNC(=O)Oc1ccccc1OC(C)C,inactive,inactive,inactive,inactive,–,inactive,inactive,inactive,–,–,–
Nc1ccc(Br)cc1,inactive,61 µM (active) and 21.7 µM (active),inactive,inactive,–,inactive,inactive,inactive,–,inactive,–
Cc1ccc(N)cc1Cl,inactive,–,inactive,inactive,inactive,inactive,inactive,inactive,inactive,inactive,–
CC(C)(Cl)Cl,inactive,inactive,inactive,inactive,inactive,inactive,–,inactive,–,–,–
Cn1cc(-c2ccccc2)c(=O)c(-c2cccc(C(F)(F)F)c2)c1,–,inactive,inactive,inactive,inactive,inactive,inactive,inactive,inactive,–,–
